Several values for one entry are separate records, joined by “and”; a condition that tells them apart may be missing. Identical values can stand only once. The campaign covered roughly 69,000 compounds. About 2,600 (3.8%) were called active. Rule as the data show it: active = activity change below about -70% (passing the limit was not always enough); inconclusive = no clear call, values can overlap the other calls. The entries come from a sample that favours actives as a whole. A structure can be active in one record and inactive in another.

The assay is described as follows: inhibitors of Toxoplasma growth in IFN-γ-primed hosts – cell-based, primary screen (AID 1259416).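 Also: host cells are HeLa cells infected with Toxoplasma gondii.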 The settings on record: Toxoplasma gondii growth in IFN-gamma-treated host cells; stronger effect = lower value; concentration not given here.
Regarding `Cc1cc(C)c2c(n1)sc1c(=O)n(C)cnc12`, the activity change, negative = inhibition is -4.83% (inactive).

Turning to `C=Cc1cccc(CN2CCC3(CCCN(C(=O)CCOC)C3)C2)c1` (stereo unspecified), the activity change, negative = inhibition is -2.67% (inactive).

For the molecule `N#C[C@H]1N[C@H](CO)[C@H]1c1ccc(-c2cccc(F)c2)cc1`, the activity change, negative = inhibition is 17.8% (inactive).

For `Cc1noc(C)c1S(=O)(=O)Nc1ccc2c(c1)C(=O)N([C@@H](C)CO)C[C@H](C)[C@@H](CN(C)C(=O)Nc1cccc3ccccc13)OCCCC[C@H](C)O2`, the activity change, negative = inhibition is 141% (inactive).

Regarding `COc1cccc(NC(=O)Nc2ccc3c(c2)C(=O)N(C)C[C@@H](OC)[C@H](C)CN(CC2CC2)[C@H](C)CO3)c1`, the activity change, negative = inhibition was 63.1% (inactive).

As to `C[C@@H]1CN([C@H](C)CO)C(=O)c2cc(NC(=O)Cc3ccccc3)ccc2O[C@@H](C)CCCCO[C@@H]1CN(C)Cc1ccncc1`, the activity change, negative = inhibition was 31.6% (inactive).

Take `Cc1cc(C)c(/C=C2\C(=O)Nc3ccccc32)[nH]1`: the activity change, negative = inhibition was 22% (inactive) and -75.5% (active).

Consider `CC(=O)N1CC2(CCN(C(=O)C3CCNCC3)CC2)CC1C(=O)O` (stereo unspecified), for which the activity change, negative = inhibition is -40.5% (inactive).

Regarding `O=C(NC1CC1)c1cc2n(n1)CCN(C(=O)CCn1nnc3ccccc31)C2`, the activity change, negative = inhibition is -45.8% (inactive).

As for `COc1ccccc1NC(=O)c1nnn(Cc2nc(-c3cccc(OC)c3OC)oc2C)c1C`, the activity change, negative = inhibition was -83.3% (active).

As to `NC(=O)Cc1csc(NC(=O)c2ccc3nc(C(F)(F)F)[nH]c3c2)n1`, the activity change, negative = inhibition was -8.79% (inactive).

With `CCC[C@H](NC(=O)/C(C#N)=C/c1cccc(Br)n1)c1ccccc1`, the activity change, negative = inhibition is -72.2% (active).

Turning to `COCC1c2nnn(CC3CC3)c2CCN1C(=O)N(C)C` (stereo unspecified), the activity change, negative = inhibition was -2.44% (inactive).

On to `CC(C)CN1C(=O)N(C2Cc3ccccc3C2)C(=O)C12CCN(Cc1nc3ccccc3n1C)CC2`, for which the activity change, negative = inhibition was -8.38% (inactive).

Take `O=C(NCCc1c[nH]c2ccccc12)c1cc(=O)nc2sc(N3CCCC3)nn12`: the activity change, negative = inhibition is 5.09% (inactive).

As to `CC(C)(O)c1cn(C2CCN(C(=O)CCc3ccncc3)CC2)nn1`, the activity change, negative = inhibition is 5.1% (inactive).

On to `O=S(=O)(c1ccc(Cl)c(Cl)c1)N1CCc2c([nH]c3ccccc23)C1C(F)(F)F` (stereo unspecified), for which the activity change, negative = inhibition is -82.6% (active).

`NCC(=O)CCC(=O)OCc1ccccc1`: the activity change, negative = inhibition was 9.17% (inactive).

Turning to `O=C(c1ccoc1)N1CCCn2c(nc(CN3CCCC3)cc2=O)C1`, the activity change, negative = inhibition was -0.164% (inactive).

With `CN(Cc1cccnc1)C1COC2(CCN(Cc3cccs3)CC2)C1` (stereo unspecified), the activity change, negative = inhibition was 1.79% (inactive).

Take `Cc1nc(OCC(=O)Nc2cccc(Cl)c2)c2ccccc2n1`: the activity change, negative = inhibition was -0.194% (inactive).

As to `Cc1nn(C)cc1-c1ccnc(NCC2CCN(Cc3ccccc3)C2)n1` (stereo unspecified), the activity change, negative = inhibition was -13.6% (inactive).

With `Cn1c(=O)c(-c2nc(-c3cccs3)no2)c(O)c2ccccc21`, the activity change, negative = inhibition is 67.9% (inactive).

`CN1C[C@@H]2C3(CCN(C(=O)Nc4ccccc4)CC3)CC[C@@]2(C(=O)N2CCCC2)C1`: the activity change, negative = inhibition is 6.69% (inactive).

Take `COc1ccc(S(=O)(=O)Nc2ccc3c(c2)C(=O)N([C@@H](C)CO)C[C@H](C)[C@H](CN(C)Cc2ccc(C(F)(F)F)cc2)OCCCC[C@@H](C)O3)cc1`: the activity change, negative = inhibition is -47% (inactive).

As for `O=C1CCCN1CC1CN(Cc2ccccn2)Cc2nccn2C1` (stereo unspecified), the activity change, negative = inhibition was -70.8% (active).

Take `CC(C)n1cnc(-c2cc(C(=O)N3CCC(N(C)C)CC3)c3ccccn23)c1`: the activity change, negative = inhibition is -48.2% (inactive).

Take `CC[C@]1(O)C[C@@H]2CN(CCc3c([nH]c4ccccc34)[C@@](C(=O)OC)(c3cc4c(cc3OC)N(C)[C@H]3[C@@](O)(C(=O)OC)[C@H](OC(C)=O)[C@]5(CC)C=CCN6CC[C@]43[C@@H]65)C2)C1`: the activity change, negative = inhibition was -97.6% (active).

`O=C(N[C@H]1C[C@H]2C(=O)NCC(=O)N2C1)c1cccc(Cn2cccn2)c1`: the activity change, negative = inhibition was -5.16% (inactive).

Take `CCN(CC)c1ncnc2c1cnn2CC(=O)NCc1ccccc1`: the activity change, negative = inhibition was -95.8% (active).

As to `CN(CC1Cc2ccccc2O1)S(=O)(=O)NCc1ccccc1` (stereo unspecified), the activity change, negative = inhibition is 0.376% (inactive).

With `CCN1CCO[C@H]2CN(S(=O)(=O)c3cccs3)CC[C@@H]2C1`, the activity change, negative = inhibition was 1.58% (inactive).

Take `COC1C2CCC1N(C(=O)COc1ccccc1C)CCO2` (stereo unspecified): the activity change, negative = inhibition was -5.26% (inactive).

On to `COc1ccc(NS(=O)(=O)c2cc3c4c(c2)CCC(=O)N4CCC3)cc1OC`, for which the activity change, negative = inhibition was 2.51% (inactive).

Consider `COc1ccc2c(c1)NC1(CCN(S(=O)(=O)c3c(C)nn(C)c3C)CC1)c1cccn1-2`, for which the activity change, negative = inhibition is 1.37% (inactive).

With `O=C(c1cccc(Cl)c1)N1CCC2(CC1)Nc1cc(F)ccc1-n1cccc12`, the activity change, negative = inhibition is 50.9% (inactive).

For the molecule `Cc1nc2ccccn2c1C(=O)N1CCCC(Cn2cc(C3CC3)nn2)C1` (stereo unspecified), the activity change, negative = inhibition was 26.9% (inactive).

For the molecule `Cc1nn(C)c2c1C(c1cc(F)ccc1-n1cccn1)CC(=O)N2` (stereo unspecified), the activity change, negative = inhibition was -37.8% (inactive).

With `COc1ccc(-c2nc(Cn3nnc(C(=O)Nc4ccccc4C)c3C)c(C)o2)c(OC)c1`, the activity change, negative = inhibition is 32.4% (inactive).

For the molecule `CC1CCCCC12NC(=O)N(CC(=O)N1CCN(Cc3ccccn3)CC1)C2=O` (stereo unspecified), the activity change, negative = inhibition was 13.9% (inactive).

In the case of `COc1cc(/C=C/CN2CCC3(CC2)c2ccccc2[C@@H](NC(=O)C(C)C)[C@@H]3OC)ccc1O`, the activity change, negative = inhibition is 12.6% (inactive).

Consider `Clc1ccc(Cn2ncc3c(NCc4cccnc4)ncnc32)cc1`, for which the activity change, negative = inhibition is -81.5% (active).

With `CCC(c1ccccn1)N(C)C1CCNCC1` (stereo unspecified), the activity change, negative = inhibition is 16.8% (inactive).

With `O=C(O)CC1(CC(=O)Nc2ccc(N3CCCCC3)cc2)CCCCC1`, the activity change, negative = inhibition was 96.8% (inactive).

Consider `Cc1nc([C@@H]2C[C@H]3CCN(Cc4sccc4C)C[C@@H]3O2)no1`, for which the activity change, negative = inhibition is 95.8% (inactive).

Turning to `CCOC(=O)CCSc1nnc(CNc2cccc(Cl)c2)n1CCc1ccccc1`, the activity change, negative = inhibition was 19.4% (inactive).

Turning to `Cc1cnn(Cc2nc(-c3ccc(NC(=O)c4ccsc4)cc3)oc2C)c1`, the activity change, negative = inhibition was -40.9% (inactive).

In the case of `Fc1ccc2c(c1)C(c1cccnc1)=NNC(c1cccs1)=N2`, the activity change, negative = inhibition was -8.32% (inactive).

For `C[C@H](CO)N1C[C@H](C)[C@@H](CN(C)Cc2ccncc2)OCCCC[C@H](C)Oc2ccc(NS(=O)(=O)c3ccc(Cl)cc3)cc2C1=O`, the activity change, negative = inhibition is -94.1% (active).

Consider `Cn1nc(CC(=O)Nc2cccc(Cl)c2)c2ccccc2c1=O`, for which the activity change, negative = inhibition was -79% (active).

Turning to `COc1ccc(-c2nc(Nc3ccc(C(C)C)cc3)c3ccccc3n2)cc1`, the activity change, negative = inhibition is -22% (inactive).

With `CCC(=O)Nc1ccc(-c2nc(Cn3cccn3)c(C)o2)cc1`, the activity change, negative = inhibition was 61.8% (inactive).

In the case of `Cc1nn(Cc2nc(-c3ccc(NC(=O)C4CCCO4)cc3)oc2C)c(C)c1C` (stereo unspecified), the activity change, negative = inhibition was 33.9% (inactive).

As for `Cc1ccc2c(c1)C1CN(C)CCC1N2S(=O)(=O)c1ccc(Oc2ccc([N+](=O)[O-])cc2)cc1` (stereo unspecified), the activity change, negative = inhibition is -88.8% (active).

Take `CN1CCN(c2ccc3nc(-c4c(N)c5c(F)cccc5[nH]c4=O)[nH]c3c2)CC1`: the activity change, negative = inhibition was -66.4% (inactive) and -77.3% (active).

`COCCN(Cc1cccs1)C(=O)c1ccncc1Cl`: the activity change, negative = inhibition was 3.28% (inactive).

Regarding `CC(=O)N1CCC(c2cc3c(ncn3C(C)C)c(-c3ccccc3)n2)CC1`, the activity change, negative = inhibition is -106% (active).

Consider `O=C(COC(=O)c1ccc(Cl)nc1)NCc1ccc2c(c1)OCO2`, for which the activity change, negative = inhibition was 8.52% (inactive).

Consider `COc1ccc(CN2C(=O)CO[C@H]3CN(C(=O)NC4CC4)C[C@@H]32)cc1`, for which the activity change, negative = inhibition was 15.8% (inactive).

For `Cc1ccc(C(=O)N2CCC3(CC2)C(=O)N(C)CCN3CC2CC2)cn1`, the activity change, negative = inhibition was 1.05% (inactive).

Turning to `O=C1CC(c2cccnc2)c2cnn(CC3CC3)c2N1` (stereo unspecified), the activity change, negative = inhibition is 6.49% (inactive).

Take `CC(=O)N1C[C@@H]2[C@H](c3ccccc31)[C@H](CO)N2Cc1ccc(Cl)cc1`: the activity change, negative = inhibition was 2.64% (inactive).

Consider `Cc1ccc(-c2nc3c(s2)CN(C(=O)Nc2ccc(C)cc2C)CC3)cc1`, for which the activity change, negative = inhibition is 210% (inactive).

In the case of `CN(C)c1nc2c(c(=O)[nH]1)CCN(C(=O)C1(c3ccc(Cl)cc3)CCC1)C2`, the activity change, negative = inhibition is -11.9% (inactive).

As for `O=C(Nc1ccc(F)cc1F)N1CCCN(CCOc2ccccc2)CC1`, the activity change, negative = inhibition is 8.95% (inactive).

With `CC(=O)c1c(C)nn(CCC(=O)N2CCC(c3ccccc3C(=O)O)C2)c1C` (stereo unspecified), the activity change, negative = inhibition was 2.53% (inactive).

For `CO[C@@H]1CN(C)C(=O)c2cc(NC(C)=O)ccc2OC[C@H](C)N(C(=O)Cc2ccccn2)C[C@@H]1C`, the activity change, negative = inhibition is 163% (inactive).

As for `CCOc1ccccc1NC(=O)C(=O)NCCc1csc(-c2cccc(F)c2)n1`, the activity change, negative = inhibition was -13.3% (inactive).

As to `Cc1nc(C)c(S(=O)(=O)NC(CCN2CCOCC2)c2ccccc2)s1` (stereo unspecified), the activity change, negative = inhibition is 12.7% (inactive).

In the case of `CC1CCN(c2ncnc3c2cnn3CC(=O)Nc2cc(F)cc(F)c2)CC1`, the activity change, negative = inhibition is -68.2% (inactive).

As to `CNC[C@@H]1OCCCC[C@H](C)Oc2ccc(NS(=O)(=O)c3ccc(F)cc3)cc2C(=O)N([C@@H](C)CO)C[C@@H]1C`, the activity change, negative = inhibition was 41.1% (inactive).

In the case of `O=C(NCc1cccc(Br)c1)c1nc(Nc2ccc(F)cc2)c2ccccc2n1`, the activity change, negative = inhibition is -65.9% (inactive).

`CCCN(CCC)C(=O)NCCCCCCNC(=O)N(CCC)CCC`: the activity change, negative = inhibition was -0.334% (inactive).

Take `O=C(c1cnccn1)N1CCC2(CC(=O)N(c3cccc(F)c3)C2)C1` (stereo unspecified): the activity change, negative = inhibition was -1.06% (inactive).

For `CNC[C@H]1OCCCC[C@@H](C)Oc2ccc(NS(=O)(=O)c3ccc(F)cc3)cc2C(=O)N([C@H](C)CO)C[C@H]1C`, the activity change, negative = inhibition was 193% (inactive).

In the case of `CN1C(=O)c2cc(NC(=O)c3ccc4c(c3)OCO4)ccc2OC[C@@H]2O[C@H](CC(=O)O)CC[C@H]21`, the activity change, negative = inhibition is 8.45% (inactive).

With `O=C(Nc1ccccc1Oc1ccc(F)cc1)C1CC(=O)N(Cc2cccnc2)C1` (stereo unspecified), the activity change, negative = inhibition was 18.8% (inactive).

Take `COCCn1nnnc1CN(Cc1ccccc1)Cc1cc2ccc(C)c(C)c2[nH]c1=O`: the activity change, negative = inhibition is -81.4% (active).

As to `COc1cccc(C(=O)Nc2ccc(-c3nc(Cn4nc(C)c(C)c4C)c(C)o3)cc2)c1`, the activity change, negative = inhibition is -97.6% (active).

As for `C[C@@H]1CCCCO[C@@H](CN(C)S(=O)(=O)c2ccccc2)[C@H](C)CN([C@H](C)CO)C(=O)c2cc(NC(=O)Nc3ccc4c(c3)OCO4)ccc2O1`, the activity change, negative = inhibition is -79.4% (active).

Consider `CCOC(=O)c1nc(N2CCN(Cc3ccc4c(c3)OCO4)CC2)c2ccccc2n1`, for which the activity change, negative = inhibition was 42.4% (inactive).

Consider `COc1ccc(Br)cc1-c1nc(Cn2nnc(C(=O)Nc3cc(F)ccc3C)c2C)c(C)o1`, for which the activity change, negative = inhibition was 423% (inactive).

In the case of `Cc1cc(Nc2cc(CN3CCOCC3)c3nc(C)c(Cc4ccc(Cl)cc4F)n3n2)n[nH]1`, the activity change, negative = inhibition was -78.1% (active).

Regarding `CCc1ccc(-n2cc3c(=O)n(C)c(=O)n(C)c3c2)cc1`, the activity change, negative = inhibition was -61.6% (inactive).

In the case of `Nc1cccc(CCc2nc3ccccc3[nH]2)c1`, the activity change, negative = inhibition was 22% (inactive).

With `O=C(Cn1ncc2c(N3CCN(c4ccccn4)CC3)ncnc21)NCc1ccc(F)c(Cl)c1`, the activity change, negative = inhibition was -16.9% (inactive).

For the molecule `Nc1cc(C(F)(F)F)c(-c2cc(N3CCOCC3)nc(N3CCOCC3)n2)cn1`, the activity change, negative = inhibition was -74.6% (active).

Regarding `COC(=O)c1cc2n(n1)CCN(S(=O)(=O)c1ccc(C)cc1OC)C2`, the activity change, negative = inhibition was -2.93% (inactive).

Consider `C[C@@H]1CN([C@H](C)CO)C(=O)c2cc(NS(=O)(=O)c3cccs3)ccc2O[C@@H](C)CCCCO[C@@H]1CN(C)C(=O)c1ccncc1`, for which the activity change, negative = inhibition is 14.1% (inactive).

Consider `Cc1ccc(NC(=O)NCC(c2cccnc2)c2c[nH]c3ccccc23)cc1F` (stereo unspecified), for which the activity change, negative = inhibition is 41.3% (inactive).

Consider `O=S(=O)(NCc1ccccc1)N1CCCC1c1ccccn1` (stereo unspecified), for which the activity change, negative = inhibition was -3.86% (inactive).

The values above are taken from PubChem BioAssay AID1259416 (Broad Institute, 2018).
